Rows were chosen to be rich in hits. Some 6.8% of all compounds tested hit in one or more screens of this group.
Cy5 interf NS3h – Cy5 fluorescence interference, HCV helicase counter-screen. Cy5-dT15 DNA with NS3h; actives lie on both sides; signal over control mean, under 1 quenches. fluorescence interference ratio at 100 µM. 16,000 tested, 6% active;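 active = compound fluorescence over control fluorescence at most 0.8, a quencher, or at least a set upper limit, an enhancer; inactive = ratio between 0.8 and the set upper limit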
NS3h inh CB – blocks HCV NS3 helicase binding to DNA. NS3h Cy5-dT15 DNA binding, fluorescence polarization. inhibition, % at 100 µM. 16,000 tested, 1.6% active. AID 687043;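 active = inhibition above the average over every tested compound plus 3 SD, cut at about 40% in these data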
A number is an active result; . = inactive.

SMILES	Cy5 interf NS3h	NS3h inh CB
CCc1cc2c(C)c(CC)c(=O)oc2cc1OCC(C)=O	.	.
CC1=NN(c2nc(-c3ccc(Cl)c(Cl)c3)cs2)C(=O)C1	.	.
COc1ccc(/C=C/C(=O)N2CCOCC2)cc1OC	0.626	.
O=C(N/N=C\c1cccc(Br)c1)C(Oc1ccccc1)Oc1ccccc1	0.78	.
O=C(Nc1ccc(/C=C/c2ccccc2)cc1)c1ccccc1[N+](=O)[O-]	.	.
Cc1cccc(NC(=O)CC2S/C(=N/N=C\c3cccs3)NC2=O)c1C (stereo unspecified)	.	.
Cc1ccc(C(=O)NC(NC(=S)Nc2ccccc2)C(Cl)(Cl)Cl)cc1 (stereo unspecified)	.	.
CCN1C(=O)/C(=C/c2cccc(OC(=O)c3ccccc3I)c2)SC1=S	0.74	.
Cc1ccc(-n2nc(C)c(-c3cccc([N+](=O)[O-])c3)c2C)cc1Cl	0.65	.
Cc1ccc(CNC(=O)C(=O)NC(C)C)cc1	.	.
CC(=O)c1ccc(N2CCCCC2C)c(F)c1 (stereo unspecified)	.	.
Cc1ccc(-n2nc3ccc(NC(=O)c4ccco4)cc3n2)cc1	0.683	.
Cc1ccc(NC(=O)c2ccc(I)cc2)cc1Cl	.	.
O=C(CSCc1cccc(Br)c1)N=Nc1c(O)[nH]c2ccccc12	0.804	.
CC1CCN(C(=O)COc2ccc(-c3ccccc3)cc2)CC1	0.674	.
Cc1cccc(/C(N)=N\OC(=O)c2ccccc2I)c1	.	.
O=C(COc1ccccc1)Nc1ccc(Cc2ccncc2)cc1	0.71	.
CCOC(=O)CCc1c(C)nc2cc(-c3cccc(F)c3)[nH]n2c1=O	.	.
CC(C)(C)c1ccc(OCC(=O)Nc2cccc(C(=O)Nc3nccs3)c2)cc1	0.797	.
Cc1cccc(C(=O)Nc2ccc(C(=O)/C=C/c3ccncc3)cc2)c1	0.738	.
COc1ccc(-n2cnc3cc(Nc4nnc(C)c5ccccc45)ccc32)cc1	0.74	.
O=C(c1cnn2c1NC(c1ccco1)CC2C(F)(F)F)N1CCN(Cc2ccccc2)CC1 (stereo unspecified)	0.7	.
O=C1CC(c2ccccc2)CC2=C1C(c1cccc([N+](=O)[O-])c1)Nc1ccc(C(=O)c3ccccc3)cc1N2 (stereo unspecified)	0.69	.
CCCCOC(=O)c1ccc(NC(=O)C2CC(C)=C(C)CC2C(=O)O)cc1 (stereo unspecified)	.	.
COc1ccc(C)cc1C(=O)CCC(=O)O	.	.
SMILES	Cy5 interf NS3h	NS3h inh CB
CC(NC(=O)c1ccc(Br)cc1)c1ccccc1 (stereo unspecified)	0.787	.
COc1ccc(CC(=O)O/N=C(/N)c2ccc([N+](=O)[O-])cc2)cc1OC	.	.
CSc1nnc(-c2ccc(C)cc2)o1	0.69	.
COC(=O)c1ccccc1NC(=O)c1ccc(CN2CCc3ccccc3C2)cc1	.	.
C=C(C)C(=O)Oc1ccc(N2C(=O)CCC2=O)cc1	.	.
O=C(/C=C/c1ccccc1Cl)N1CCCCCC1	.	.
O=C(/C=C/c1ccc(-c2ccccc2Cl)o1)c1cccs1	.	.
CCOC(=O)C1=C(C)N=c2s/c(=C\c3ccc([N+](=O)[O-])o3)c(=O)n2C1c1ccc(OCC)cc1 (stereo unspecified)	.	.
Cc1c(C(=O)O/N=C(/N)c2ccc(Cl)cc2)cccc1[N+](=O)[O-]	.	.
O=C(c1ccccc1F)N1CCN(c2ccc([N+](=O)[O-])c(NC3CC3)c2)CC1	.	.
COc1ccc(C2=C/C(=C/c3cccs3)C(=O)O2)cc1	.	.
O=C1C(=Cc2cccc(Cl)c2)C(=O)c2ccccc21	.	.
CN(C)c1ccc(/C=C2/C(=O)NN(c3cccc(Cl)c3)C2=O)cc1	.	.
Cc1ccc(OC(=O)C23CC4CC(CC(C4)C2)C3)c(C)n1	.	.
O=C1NC(=Nc2cccnc2)S/C1=C\c1ccc(F)cc1	.	.
CN(C)c1ccc(/C=N\OC(=O)Nc2ccccc2)cc1	.	.
CC(=O)Nc1ccccc1NC(=O)c1ccc(Br)cc1	1.22	.
CC(C1CC1)N(Cc1ccccc1)C(=O)c1ccc(F)cc1 (stereo unspecified)	0.59	.
CC(=O)OCCN1C(=O)c2ccc(Oc3cccc(Oc4ccc5c(c4)C(=O)N(CCOC(C)=O)C5=O)c3)cc2C1=O	.	.
Cc1cc(C(=O)NCCCN(C)C)ccc1[N+](=O)[O-]	.	.
NC(=O)c1cc(NC(=O)c2cccc(F)c2)ccc1Cl	.	.
Cc1nc(-c2ccccc2)nc2[nH]ccc(=O)c12	0.8	.
Clc1ccc(/C=N\n2cnnc2)cc1	.	.
O=C1/C(=C/c2cccc([N+](=O)[O-])c2)SC(=S)N1c1ccc(O)cc1	.	.
N/C(=N/OC(=O)c1ccc(F)cc1)c1cccnc1	.	.
SMILES	Cy5 interf NS3h	NS3h inh CB
CCOC(=O)C(C(C)=O)(N1CCOCC1)N1CCOCC1	.	.
COc1ccccc1/C=N\N=C1/NC(=O)C(CC(=O)Nc2cccc(C)c2C)S1 (stereo unspecified)	.	.
CCOC(=O)C1=C(C)N=c2s/c(=C/c3ccccn3)c(=O)n2C1c1ccccc1Cl (stereo unspecified)	.	.
O=C(Nc1ccccc1Br)c1ccc(OC(F)F)cc1	.	.
O=C(NC[n+]1ccccc1)c1ccc(Cl)cc1	1.2	.
O=C(Nc1c(C(=O)N2CCCCC2)cnn1-c1ccccc1)c1cccc(F)c1	.	.
Cc1ccc(C(=O)Nc2nc(-c3ccccc3)cs2)cc1[N+](=O)[O-]	.	.
CCC(C(C)=O)C(=O)Nc1ccccc1 (stereo unspecified)	.	.
COc1ccc(N=Cc2ccc([N+](=O)[O-])s2)c([N+](=O)[O-])c1	.	.
Cc1cc([N+](=O)[O-])ccc1-c1ccc(C(=O)Nc2ccc(-c3nc4ccccc4o3)c(O)c2)o1	0.612	.
Cc1cc(Cl)c2cc(C(=O)O)ccc2n1	.	.
CC(C)(C)C(=O)/C=C(N)\C=C\c1ccccc1	0.64	.
O=C(Oc1ccc(-c2nc3ccccc3[nH]2)cc1)c1ccc(Cl)cc1	.	.
Cc1ccc(C)c(COc2ccc3c4c(c(=O)oc3c2C)CCC4)c1	.	.
O=C(c1cccc(C#Cc2ccccc2)c1)N1CCN(C/C=C/c2ccccc2)CC1	.	.
O=C1NC(=S)N/C1=C\c1ccccc1	1.2	.
O=C(Nc1ccc(-c2cnc(-c3ccc(NC(=O)c4ccccc4)cc3)nc2)cc1)c1ccccc1	.	.
CCN(CC)c1ccc(NC(=O)c2cccc(Cl)c2Cl)cc1	.	.
COc1ccc(S(=O)(=O)N(CC(=O)N2CCOCC2)c2ccc(C)cc2)cc1OC	.	.
COc1ccc(NC(=O)c2cnn3c2NC(c2ccccc2)CC3C(F)(F)F)cc1OC (stereo unspecified)	0.73	.
COc1ccc(/C=C2\C=C(c3ccc(Br)cc3)OC2=O)c(C)c1	.	.
Cc1cc(C(=O)Nc2ccc(N(C)C)cc2)ccc1[N+](=O)[O-]	0.24	.
CC(O)c1cccc(NC(=O)c2cnn3c2NC(c2ccco2)CC3C(F)(F)F)c1 (stereo unspecified)	0.49	.
